Measured values: the supplement of paper PMC10849652
About 7,900 targets were measured; listed, in parts, are those with a hit and a random draw of the rest. About 0.6% of all pairs of compound and target were hits.

What was measured:
Assay in all cases: log2 fold change, soluble protein after heating vs DMSO (PISA); higher = thermal stabilisation; K562 cells, 10 uM, 30 min; active = over 0.2 and 3.5 SD of the protein, either way, in both replicates (recomputed)
[1] = compound: Cc1ccc(NC(=O)c2ccc(CN3CC[C@H](N(C)C)C3)c(C(F)(F)F)c2)cc1Nc1nccc(-c2cncnc2)n1 [bafetinib]
Outline: (§1)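 Quantification of soluble protein used TMTpro 16plex LC-MS/MS, with channel sums equalised. Samples were the supernatant after 21,000xg for 90 min of pooled aliquots from K562 cells (2×10^6 cells/mL) treated with 10 μM compound for 30 min, heated for 3 min over 48°C-58°C, and extracted in PBS with 0.5% NP-40 at 4°C. Values, from duplicates, describe thermal stability against control samples on a log2 fold-change scale.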

[2] = compound: Cc1cccc(CC(=O)N2CCc3c2ccc(-c2cn(C)c4ncnc(N)c24)c3F)n1
Outline: as §1

[3] = compound: Cc1cn(-c2cc(NC(=O)c3ccc(C)c(Nc4nccc(-c5cccnc5)n4)c3)cc(C(F)(F)F)c2)cn1 [nilotinib]
Outline: as §1

[4] = compound: Cc1nc(Nc2n[nH]c3c2CN(C(=O)N[C@H](CN(C)C)c2ccccc2)C3(C)C)c2sccc2n1
Outline: as §1

[5] = compound: Cc1nc(Nc2ncc(C(=O)Nc3c(C)cccc3Cl)s2)cc(N2CCN(CCO)CC2)n1 [dasatinib]
Outline: as §1

[6] = compound: Cc1ncc(-c2ccnc(Nc3ccc(S(C)(=O)=O)cc3)n2)n1C(C)C
Outline: as §1

[7] = compound: Cn1cc(-c2ccc3c(c2)CCN3C(=O)Cc2cccc(C(F)(F)F)c2)c2c(N)ncnc21
Outline: as §1

[8] = compound: Cn1cc(-c2ccc3nnc(C(F)(F)c4ccc5ncccc5c4)n3n2)cn1
Outline: as §1

[9] = compound: Cn1cncc1[C@@](N)(c1ccc(Cl)cc1)c1ccc2c(c1)c(-c1cccc(Cl)c1)cc(=O)n2C [tipifarnib]
Outline: as §1

[10] = compound: FC(F)(F)c1ccc(/C=C/c2nc(COc3ccc(CCCCn4ccnn4)cc3)co2)cc1 [mubritinib]
Outline: as §1

Measured: log2 fold change

TAF9 (UniProt Q16594)
inactive: [1] -0.076 | [2] -0.026 | [3] 0.061 | [4] -0.031 | [5] 0.146 | [6] -0.086 | [7] -0.12 | [8] -0.011 | [9] 0.077 | [10] -0.005

TCOF1 isoform 4 (UniProt Q13428)
inactive: [1] -0.037 | [2] -0.012 | [3] -0.022 | [4] 0.045 | [5] 0.048 | [6] -0.034 | [7] -0.046 | [8] -0.014 | [9] 0.022 | [10] 0.025

SUMO1 (UniProt P63165)
inactive: [1] -0.071 | [2] -0.023 | [3] -0.022 | [4] -0.078 | [5] 0.041 | [6] -0.04 | [7] -0.209 | [8] -0.068 | [9] -0.35 | [10] 0.001

TAMM41 isoform 3 (UniProt Q96BW9)
active: [1] -0.278
inactive: [2] -0.041 | [3] -0.112 | [4] -0.005 | [5] -0.108 | [6] 0.026 | [7] 0.037 | [8] 0.028 | [9] -0.043 | [10] -0.044

SLC38A9 (UniProt Q8NBW4)
inactive: [1] -0.022 | [2] -0.04 | [3] 0.02 | [4] 0.05 | [5] 0.094 | [6] -0.081 | [7] -0.017 | [8] -0.034 | [9] 0.038 | [10] 0.046

SLC4A2 (UniProt P04920)
Chain of UniProt P04920 (P04920 whole entry, looked up): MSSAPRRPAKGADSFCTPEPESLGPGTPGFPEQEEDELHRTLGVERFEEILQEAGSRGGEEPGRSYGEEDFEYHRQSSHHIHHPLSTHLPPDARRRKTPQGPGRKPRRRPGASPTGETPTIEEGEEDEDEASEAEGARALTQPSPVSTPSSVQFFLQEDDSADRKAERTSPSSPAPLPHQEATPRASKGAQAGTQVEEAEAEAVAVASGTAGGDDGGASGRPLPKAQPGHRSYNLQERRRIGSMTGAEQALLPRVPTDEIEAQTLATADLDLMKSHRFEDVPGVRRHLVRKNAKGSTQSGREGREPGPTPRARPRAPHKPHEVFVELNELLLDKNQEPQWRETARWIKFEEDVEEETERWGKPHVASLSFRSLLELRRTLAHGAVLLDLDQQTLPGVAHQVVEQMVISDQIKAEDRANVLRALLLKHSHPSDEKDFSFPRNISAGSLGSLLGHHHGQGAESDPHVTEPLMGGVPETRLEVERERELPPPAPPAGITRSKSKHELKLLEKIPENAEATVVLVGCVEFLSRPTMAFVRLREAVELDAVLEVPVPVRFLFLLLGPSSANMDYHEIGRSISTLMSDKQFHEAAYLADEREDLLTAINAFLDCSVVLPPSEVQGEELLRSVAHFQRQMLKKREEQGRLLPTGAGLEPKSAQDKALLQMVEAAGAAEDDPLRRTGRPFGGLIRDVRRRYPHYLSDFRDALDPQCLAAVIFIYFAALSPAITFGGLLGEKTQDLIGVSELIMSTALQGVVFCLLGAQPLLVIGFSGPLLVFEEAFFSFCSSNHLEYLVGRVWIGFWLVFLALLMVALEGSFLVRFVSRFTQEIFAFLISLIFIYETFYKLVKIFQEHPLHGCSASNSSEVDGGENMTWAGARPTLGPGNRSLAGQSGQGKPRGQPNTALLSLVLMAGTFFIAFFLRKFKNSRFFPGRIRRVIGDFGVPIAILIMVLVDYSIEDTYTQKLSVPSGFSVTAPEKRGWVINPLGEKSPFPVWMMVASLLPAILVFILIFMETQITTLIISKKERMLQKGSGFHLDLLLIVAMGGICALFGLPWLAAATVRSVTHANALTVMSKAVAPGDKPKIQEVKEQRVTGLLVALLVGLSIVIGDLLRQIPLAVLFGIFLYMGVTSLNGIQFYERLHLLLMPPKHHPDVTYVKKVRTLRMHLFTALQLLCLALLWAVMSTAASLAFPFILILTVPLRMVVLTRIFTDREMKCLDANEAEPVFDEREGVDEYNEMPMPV
inactive: [1] -0.101 | [2] -0.037 | [3] 0.027 | [4] -0.165 | [5] -0.125 | [6] 0.043 | [7] 0.023 | [8] -0.045 | [9] -0.068 | [10] 0.029

SMC5 (UniProt Q8IY18)
Chain of UniProt Q8IY18 (Q8IY18 whole entry, looked up): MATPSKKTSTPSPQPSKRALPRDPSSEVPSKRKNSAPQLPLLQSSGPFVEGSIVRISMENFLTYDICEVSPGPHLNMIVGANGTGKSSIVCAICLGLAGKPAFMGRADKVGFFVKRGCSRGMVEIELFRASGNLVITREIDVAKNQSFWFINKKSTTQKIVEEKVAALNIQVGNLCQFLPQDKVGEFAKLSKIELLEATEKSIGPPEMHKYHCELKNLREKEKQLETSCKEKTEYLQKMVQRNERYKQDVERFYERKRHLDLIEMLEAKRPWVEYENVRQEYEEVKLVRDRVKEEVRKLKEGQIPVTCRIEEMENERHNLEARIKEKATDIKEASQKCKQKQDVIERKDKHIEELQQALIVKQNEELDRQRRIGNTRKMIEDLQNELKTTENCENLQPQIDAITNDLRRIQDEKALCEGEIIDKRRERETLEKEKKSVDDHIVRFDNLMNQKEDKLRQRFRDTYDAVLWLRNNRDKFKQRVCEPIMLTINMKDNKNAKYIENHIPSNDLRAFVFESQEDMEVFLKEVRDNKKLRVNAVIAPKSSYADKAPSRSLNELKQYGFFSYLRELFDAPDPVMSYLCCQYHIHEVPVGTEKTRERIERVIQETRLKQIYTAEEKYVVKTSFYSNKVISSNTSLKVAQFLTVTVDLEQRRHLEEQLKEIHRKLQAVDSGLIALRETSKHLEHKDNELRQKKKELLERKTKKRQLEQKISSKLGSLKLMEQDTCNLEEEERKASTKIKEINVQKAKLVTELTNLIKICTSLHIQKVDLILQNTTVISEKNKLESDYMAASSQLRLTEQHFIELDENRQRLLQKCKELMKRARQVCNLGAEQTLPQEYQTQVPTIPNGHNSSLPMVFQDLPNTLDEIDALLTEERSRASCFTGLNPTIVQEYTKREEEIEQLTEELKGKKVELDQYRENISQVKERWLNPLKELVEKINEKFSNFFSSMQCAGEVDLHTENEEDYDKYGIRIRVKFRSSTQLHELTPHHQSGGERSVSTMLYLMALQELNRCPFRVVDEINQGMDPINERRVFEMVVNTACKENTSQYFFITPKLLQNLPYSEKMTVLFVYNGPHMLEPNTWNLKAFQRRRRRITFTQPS
inactive: [1] 0.02 | [2] -0.029 | [3] 0 | [4] -0.095 | [5] 0.05 | [6] 0.082 | [7] 0.006 | [8] -0.102 | [9] 0.032 | [10] -0.004

SNW1 (UniProt Q13573)
Chain of UniProt Q13573 (Q13573 whole entry, looked up): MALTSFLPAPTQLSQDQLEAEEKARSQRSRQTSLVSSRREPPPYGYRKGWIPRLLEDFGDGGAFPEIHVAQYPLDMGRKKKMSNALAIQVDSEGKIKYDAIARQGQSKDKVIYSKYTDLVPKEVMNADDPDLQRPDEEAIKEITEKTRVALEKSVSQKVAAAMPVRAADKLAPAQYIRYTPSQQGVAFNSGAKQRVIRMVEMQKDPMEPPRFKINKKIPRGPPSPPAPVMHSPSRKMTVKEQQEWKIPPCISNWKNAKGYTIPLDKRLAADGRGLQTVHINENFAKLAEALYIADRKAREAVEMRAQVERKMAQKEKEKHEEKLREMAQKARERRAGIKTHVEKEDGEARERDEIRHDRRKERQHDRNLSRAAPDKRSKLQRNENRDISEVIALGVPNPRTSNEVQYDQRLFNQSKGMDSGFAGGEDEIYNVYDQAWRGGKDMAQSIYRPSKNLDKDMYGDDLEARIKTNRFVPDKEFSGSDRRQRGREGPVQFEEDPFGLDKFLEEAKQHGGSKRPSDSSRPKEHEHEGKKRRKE
inactive: [1] -0.049 | [2] -0.071 | [3] 0.004 | [4] 0.067 | [5] 0.027 | [6] 0.088 | [7] -0.055 | [8] -0.043 | [9] 0.026 | [10] -0.006

TACC2 (UniProt O95359)
inactive: [1] -0.044 | [2] 0.011 | [3] 0.027 | [4] 0.073 | [5] 0.059 | [6] 0.008 | [7] -0.001 | [8] -0.003 | [9] 0.029 | [10] -0.006

SPPL2B (UniProt Q8TCT7)
Chain of UniProt Q8TCT7 (Q8TCT7 whole entry, looked up): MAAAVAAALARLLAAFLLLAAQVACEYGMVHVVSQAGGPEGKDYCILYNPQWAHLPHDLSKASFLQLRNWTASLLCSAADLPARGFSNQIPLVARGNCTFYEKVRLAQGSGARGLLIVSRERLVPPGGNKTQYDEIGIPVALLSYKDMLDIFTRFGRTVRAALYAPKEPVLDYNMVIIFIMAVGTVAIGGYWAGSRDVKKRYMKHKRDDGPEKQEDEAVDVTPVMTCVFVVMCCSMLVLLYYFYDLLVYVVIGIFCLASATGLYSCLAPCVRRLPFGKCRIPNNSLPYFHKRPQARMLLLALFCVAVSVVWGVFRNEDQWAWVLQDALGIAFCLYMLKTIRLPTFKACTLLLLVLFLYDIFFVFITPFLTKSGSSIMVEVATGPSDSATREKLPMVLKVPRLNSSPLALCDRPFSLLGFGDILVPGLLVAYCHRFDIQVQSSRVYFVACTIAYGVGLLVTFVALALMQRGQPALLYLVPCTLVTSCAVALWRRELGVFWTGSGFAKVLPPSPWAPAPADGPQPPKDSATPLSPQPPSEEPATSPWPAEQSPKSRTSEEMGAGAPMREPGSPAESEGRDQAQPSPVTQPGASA
inactive: [1] -0.087 | [2] 0.066 | [3] -0.016 | [4] -0.006 | [5] -0.066 | [6] 0.009 | [7] 0.116 | [8] -0.118 | [9] 0.036 | [10] -0.008

STOM (UniProt P27105)
Chain of UniProt P27105 (P27105 whole entry, looked up): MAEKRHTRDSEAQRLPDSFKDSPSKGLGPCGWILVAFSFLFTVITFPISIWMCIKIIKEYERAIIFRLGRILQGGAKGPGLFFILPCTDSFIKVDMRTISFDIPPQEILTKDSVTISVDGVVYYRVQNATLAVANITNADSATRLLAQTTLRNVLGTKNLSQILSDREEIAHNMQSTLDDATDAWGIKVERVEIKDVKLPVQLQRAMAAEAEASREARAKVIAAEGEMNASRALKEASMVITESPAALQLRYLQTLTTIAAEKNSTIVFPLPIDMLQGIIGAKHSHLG
inactive: [1] -0.01 | [2] 0.043 | [3] 0.039 | [4] -0.007 | [5] 0.039 | [6] -0.03 | [7] -0.043 | [8] 0.055 | [9] 0.031 | [10] -0.008

SNRNP40 (UniProt Q96DI7)
inactive: [1] 0.018 | [2] -0.023 | [3] 0.054 | [4] 0.166 | [5] 0.1 | [6] 0.119 | [7] -0.051 | [8] -0.021 | [9] 0.038 | [10] 0.006

SNUPN (UniProt O95149)
inactive: [1] -0.031 | [2] 0.006 | [3] -0.025 | [4] -0.009 | [5] -0.051 | [6] 0.018 | [7] 0.013 | [8] -0.054 | [9] 0.003 | [10] 0.06

TENT5C (UniProt Q5VWP2)
inactive: [1] -0.055 | [2] 0.009 | [3] 0.002 | [4] 0.02 | [5] -0.122 | [6] 0.005 | [7] -0.286 | [8] 0.028 | [9] -0.02 | [10] 0.014

STAT5A (UniProt P42229)
inactive: [1] 0.034 | [2] 0.208 | [3] -0.112 | [5] -0.191 | [6] -0.051 | [7] 0 | [8] 0.104 | [9] -0.107
active: [4] -0.338 | [10] 0.371

SMARCA5 (UniProt O60264)
inactive: [1] -0.052 | [2] 0.001 | [3] -0.019 | [4] -0.152 | [5] -0.052 | [6] 0.002 | [7] -0.088 | [8] -0.112 | [9] -0.022 | [10] 0.184

SREK1 isoform 2 (UniProt Q8WXA9)
inactive: [1] 0.07 | [2] 0.015 | [3] 0.156 | [5] -0.095 | [6] 0.005 | [7] -0.006 | [8] -0.11 | [9] 0.031 | [10] 0.063
active: [4] -0.593

SNX15 (UniProt Q9NRS6)
Chain of UniProt Q9NRS6 (Q9NRS6 whole entry, looked up): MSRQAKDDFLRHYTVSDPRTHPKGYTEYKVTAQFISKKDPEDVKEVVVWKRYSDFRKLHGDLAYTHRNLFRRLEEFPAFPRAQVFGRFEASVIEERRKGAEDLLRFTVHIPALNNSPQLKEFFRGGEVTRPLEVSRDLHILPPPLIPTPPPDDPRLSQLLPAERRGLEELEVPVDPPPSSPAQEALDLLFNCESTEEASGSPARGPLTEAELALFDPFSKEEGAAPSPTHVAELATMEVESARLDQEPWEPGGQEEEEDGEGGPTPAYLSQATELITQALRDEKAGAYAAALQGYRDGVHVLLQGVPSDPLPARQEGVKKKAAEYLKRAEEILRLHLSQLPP
inactive: [1] 0.036 | [2] 0.154 | [3] -0.064 | [4] -0.17 | [5] 0.206 | [6] 0.002 | [7] -0.046 | [8] 0.086 | [9] 0.067 | [10] -0.063

STRN (UniProt O43815)
Chain of UniProt O43815 (O43815 whole entry, looked up): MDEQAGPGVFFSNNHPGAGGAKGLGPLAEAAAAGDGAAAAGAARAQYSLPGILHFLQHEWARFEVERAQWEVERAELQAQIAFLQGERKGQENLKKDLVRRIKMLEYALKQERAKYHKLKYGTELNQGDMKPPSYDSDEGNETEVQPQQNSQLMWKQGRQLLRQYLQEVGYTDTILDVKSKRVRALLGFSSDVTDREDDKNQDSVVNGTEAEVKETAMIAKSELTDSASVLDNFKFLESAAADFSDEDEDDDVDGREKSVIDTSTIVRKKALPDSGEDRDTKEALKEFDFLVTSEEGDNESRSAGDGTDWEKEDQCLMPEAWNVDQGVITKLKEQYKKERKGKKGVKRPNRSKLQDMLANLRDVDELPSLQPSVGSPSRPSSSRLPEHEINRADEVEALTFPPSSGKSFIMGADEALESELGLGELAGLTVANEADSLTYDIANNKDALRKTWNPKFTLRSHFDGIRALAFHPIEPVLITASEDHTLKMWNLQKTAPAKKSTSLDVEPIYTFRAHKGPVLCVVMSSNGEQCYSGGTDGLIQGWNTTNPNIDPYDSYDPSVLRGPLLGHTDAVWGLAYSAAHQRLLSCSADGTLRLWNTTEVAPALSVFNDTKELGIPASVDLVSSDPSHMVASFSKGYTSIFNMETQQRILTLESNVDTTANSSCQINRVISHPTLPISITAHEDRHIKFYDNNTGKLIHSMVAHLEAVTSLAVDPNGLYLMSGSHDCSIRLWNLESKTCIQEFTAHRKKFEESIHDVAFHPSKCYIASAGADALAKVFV
inactive: [1] -0.016 | [2] 0.063 | [3] 0.014 | [4] 0.048 | [5] -0.068 | [6] -0.008 | [7] 0.022 | [8] -0.064 | [9] 0 | [10] 0.021

SOAT1 (UniProt P35610)
inactive: [1] 0.085 | [2] 0.011 | [4] -0.001 | [5] 0.257 | [6] -0.021 | [7] 0.031 | [8] -0.058 | [9] 0.039 | [10] 0.096
active: [3] 0.566

STXBP5 (UniProt Q5T5C0)
inactive: [1] -0.032 | [2] 0.017 | [3] 0.003 | [4] -0.025 | [5] -0.06 | [6] -0.003 | [7] 0.021 | [8] -0.026 | [9] -0.049 | [10] -0.021

TARBP1 (UniProt Q13395)
inactive: [1] -0.022 | [2] 0.005 | [3] 0.019 | [4] 0.081 | [5] -0.058 | [6] -0.026 | [7] 0.116 | [8] -0.013 | [9] 0.036 | [10] -0.055

STARD7 (UniProt Q9NQZ5)
inactive: [1] -0.043 | [2] 0.109 | [3] -0.057 | [4] 0.081 | [5] -0.035 | [6] 0.094 | [7] 0.021 | [8] -0.007 | [9] -0.026 | [10] 0.032

SRSF3 (UniProt P84103)
inactive: [1] 0.126 | [2] -0.028 | [3] 0.075 | [5] 0.173 | [6] 0.082 | [7] -0.199 | [8] -0.154 | [9] 0.134 | [10] -0.097
active: [4] -0.544

STAM2 (UniProt O75886)
inactive: [1] -0.067 | [2] 0.014 | [3] 0.007 | [4] -0.077 | [5] 0.044 | [6] -0.008 | [7] 0.016 | [8] 0.009 | [9] -0.012 | [10] 0.019

TK1 (UniProt K7ERV3)
inactive: [1] -0.03 | [2] 0.022 | [3] -0.108 | [4] -0.018 | [5] 0.018 | [6] -0.076 | [7] 0.176 | [8] 0.016 | [9] 0.03 | [10] 0.037

SP1 (UniProt P08047)
inactive: [1] -0.041 | [2] -0.006 | [3] 0.005 | [4] -0.003 | [5] -0.005 | [6] -0.02 | [7] -0.018 | [8] 0.091 | [9] 0.01 | [10] -0.023

SNX12 isoform 1 (UniProt Q9UMY4)
Chain of UniProt Q9UMY4 (Q9UMY4 whole entry, looked up): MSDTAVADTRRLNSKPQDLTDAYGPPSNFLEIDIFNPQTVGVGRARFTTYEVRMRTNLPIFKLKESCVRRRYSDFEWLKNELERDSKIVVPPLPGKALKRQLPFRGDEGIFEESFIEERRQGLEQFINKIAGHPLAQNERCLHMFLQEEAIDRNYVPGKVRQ
inactive: [1] -0.067 | [2] 0.042 | [3] -0.038 | [4] -0.016 | [5] -0.043 | [6] -0.191 | [7] 0.038 | [8] 0.008 | [9] -0.015 | [10] -0.009

SPECC1 (UniProt Q5M775)
inactive: [1] -0.102 | [2] -0.1 | [3] -0.108 | [4] -0.133 | [5] -0.067 | [6] 0.063 | [7] -0.035 | [8] 0.089 | [9] 0.028 | [10] 0.044
